Bioassay records: PubChem, National Center for Advancing Translational Sciences (NCATS)
PI5P4K alpha inh – inhibitors of human PI5P4K alpha | max response, % | actives 1.2% (n = 330,000) | PI5P4Kalpha enzyme, ADP-Glo luminescence, 60 min; stronger effect = lower value; active = max response of -50% or lower; inconclusive = between -30% and -50%; inactive = -30% or higher; also: value at the top dose of about 77 µM; % is scaled to controls: 0 for no effect and ±100 for the full control effect
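PI5P4Kalpha ADP-Glo assay; 5 microM ATP final; 60 min RT reaction; HEPES pH 7.4/EGTA/CHAPS, 5% DMSO; controls lacking substrate or enzyme; luminescent end-point.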
Pol kappa inh-1 – DNA polymerase kappa (human) inhibition | purified Pol kappa, fluorescent DNA synthesis assay, 10 min | actives 0.53% (n = 400,000) | AID 588579 | Potency, µM (titrated, usually from 107 µM), without a hit: at the top dose activity, negative = inhibition, usual class: inhibitors; also: potency is read from the fitted curve at half-maximal effect; % is scaled to controls: 0 for no effect and ±100 for the full control effect
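10 nM Pol kappa was preincubated with compounds for 15 min at room temperature. Reaction started with 50 nM (final) substrate. Fluorescence read kinetically at 0 and 10 min.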
POLB inh – blocks human DNA polymerase beta activity. Potency, µM (top dose mostly 114 µM), for inactives: top-dose activity change, negative = inhibition, actives largely listed as inhibitors. actives 1.3% (n = 340,000). Pol beta primer extension/strand displacement, fluorescence kinetic. AID 485314; also: potency is read from the fitted curve at half-maximal effect; % is scaled to controls: 0 for no effect and ±100 for the full control effect
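Pol beta (10 nM) was preincubated with compound for 15 min at room temperature. The reaction was then started with 50 nM substrate and read immediately and after a further 10 min at room temperature.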
Pol eta inh-1 – DNA polymerase eta (human) inhibition. Potency, µM (series often up to 114 µM), without a hit: at the top dose activity change, negative = inhibition, actives largely listed as inhibitors. recombinant Pol eta, fluorescent DNA replication assay. actives 1.2% (n = 390,000). Q9Y253; also: potency is read from the fitted curve at half-maximal effect; % is scaled to controls: 0 for no effect and ±100 for the full control effect
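Pol eta at 10 nM preincubated with compounds 15 min at room temperature; reaction started with fluorescent substrate (50 nM final) and read kinetically at 0 and 10 min.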
POLI inh – DNA polymerase iota (human) inhibition | Q9UNA4 | Pol iota fluorescent replication assay, 10 min | Potency, µM (series often up to 115 µM), inactives show at the top dose activity, negative = inhibition, most hits filed as inhibitors | actives 1% (n = 390,000); also: potency is read from the fitted curve at half-maximal effect
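Pol iota at 10 nM preincubated 15 min with compounds at room temperature; reaction started with fluorescent substrate, 50 nM final. Fluorescence read kinetically at 0 and 10 min; buffer-only wells as negative control.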
WRN inhibitor – blocks human WRN helicase. actives 0.46% (n = 360,000). Potency, µM (highest dose often 114 µM), for the others: at the highest dose activity change, negative = inhibition, most hits filed as inhibitors. Q14191. WRN helicase unwinding, fluorescent forked duplex, kinetic; also: potency is read from the fitted curve at half-maximal effect; % is scaled to controls: 0 for no effect and ±100 for the full control effect; nearly all actives have a fitted effect of over 55% in size
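WRN at 20 nM final was preincubated with compound for 15 min at room temperature; reaction started with 100 nM forked duplex oligonucleotide carrying fluorophore and quencher plus 2 mM ATP (final). Unwinding followed kinetically by red fluorescence (ex 525/em 598 nm).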
PGK validate – blocks T. brucei phosphoglycerate kinase; shares compounds with Pol kappa inh-1; TbPGK coupled GAPDH assay, Kinase-Glo luminescence; Potency, µM (titrated, usually from 57.5 µM), inactives show at the top dose activity change, negative = inhibition, usual class: inhibitors; actives 79% (n = 500); AID 686980; also: potency is read from the fitted curve at half-maximal effect; % is scaled to controls: 0 for no effect and ±100 for the full control effect; nearly all actives have a fitted effect of over 65% in size
Target sequence (P07378 whole entry, looked up): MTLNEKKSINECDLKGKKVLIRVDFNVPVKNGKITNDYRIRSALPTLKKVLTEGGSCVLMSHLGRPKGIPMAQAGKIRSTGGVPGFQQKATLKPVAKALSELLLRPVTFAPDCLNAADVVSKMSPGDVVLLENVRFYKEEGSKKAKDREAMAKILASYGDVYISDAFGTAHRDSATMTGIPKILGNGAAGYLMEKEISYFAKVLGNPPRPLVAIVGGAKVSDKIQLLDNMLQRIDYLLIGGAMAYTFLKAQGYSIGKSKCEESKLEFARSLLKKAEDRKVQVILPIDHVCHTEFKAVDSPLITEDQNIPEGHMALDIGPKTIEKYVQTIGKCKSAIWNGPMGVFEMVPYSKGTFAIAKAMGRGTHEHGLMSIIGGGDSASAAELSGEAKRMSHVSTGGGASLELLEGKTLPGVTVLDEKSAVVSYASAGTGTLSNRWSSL
Pol iota confirm – Inhibitors of human DNA polymerase iota, confirmation; shares compounds with Pol kappa inh-1; Pol iota primer extension, TAMRA/BHQ fluorescence; Potency, µM, hits mostly inhibitors; actives 77% (n = 1,500); AID 720496; also: potency is read from the fitted curve at half-maximal effect
Pol kappa inh-2 – confirmation of human DNA polymerase kappa inhibitors. shares compounds with Pol eta inh-1. purified Pol-kappa, fluorescent strand-displacement substrate. Potency, µM, actives largely listed as inhibitors. actives 76% (n = 920). AID 720501; also: potency is read from the fitted curve at half-maximal effect
Pol eta inh-2 – Pol eta (human) inhibition, cherry-pick confirmation | shares compounds with Pol eta inh-1 | AID 720502 | actives 64% (n = 2,600) | Potency, µM, actives largely listed as inhibitors | Pol eta primer extension, TAMRA/BHQ fluorescence, 10 min; also: potency is read from the fitted curve at half-maximal effect
An asterisk follows results filed as active; u = inconclusive; x = not tested or not shown; ! = not confirmed by another sample; [ ] = dose if it differs, or a comment. Only some compounds are listed: those with a hit (about 2.8% of all), similar ones and a draw of the others. Unless noted, calls follow the shape of the dose curve; as a rule, active = well fitted curve in the direction sought with a large enough effect; inconclusive = small, poorly fitted or top-dose-only effect, or another doubt; inactive = no such curve, though single readings can be large; an effect the other way counts as inactive or inconclusive.

SMILES	PI5P4K alpha inh	Pol kappa inh-1	POLB inh	Pol eta inh-1	POLI inh	WRN inhibitor	Pol iota confirm	Pol eta inh-2	others
COCCCNC(=O)c1ccc(Cn2c(=O)c3ccccc3n(CC(=O)Nc3ccc(C)cc3C)c2=O)cc1	x	2.0%	-9.5%	-15.1%	u	x	x	x
COc1ccc(CCNC(=O)c2c(C)nc3ccccn23)cc1	-1.0	-1.0%	6.4%	-16.0%	129.8%	-4.8%	x	x
O=C1NN(c2ccccc2)C(=O)/C1=C/c1ccc(Sc2ccc(Cl)cc2)o1	u	50.1µM*	u	x	7.94µM*	u	u	30.1*
Cc1ccc(C(=O)O)cc1-c1ccc(C=C2C(=O)c3ccccc3C2=O)o1	-22.8	79.4µM*	31.6µM*	7.94µM*	u	-33.0%[11.6 µM]	42.3*	26.9*
CC(=O)N/C(=C/c1ccccc1)c1ccncc1	x	3.5%	x	x	28.0%	x	x	x
COc1ccccc1NC(=O)COC(=O)c1cc2c(s1)CCC2	u	u	x	20µM*	31.6µM*	u	75.2*	75.7*	Pol kappa inh-2=u
Cc1ccc(-n2nc3ccc(NC(=O)/C=C/c4ccco4)cc3n2)cc1	u	u	31.6µM*	u	25.1µM*	-26.2%[57.1 µM]	x	u
NC1=NC(=O)/C(=C\c2ccco2)S1	-96.3*	39.8µM*	u	17.8µM*	u	50.1µM*	16.8*	26.9*	Pol kappa inh-2=11.9*
Cc1ccc2nc(SCC(=O)NCc3ccco3)c(C#N)cc2c1	-7.2	-5.3%	u	u	-5.8%	-13.3%	x	x
NC(=S)n1[nH]c(-c2ccc([N+](=O)[O-])cc2)c(N=Nc2cccc([N+](=O)[O-])c2)c1=O	u	u	-0.3%	28.2µM*	u	u	67*	47.8*	PGK validate=13µM*
Cc1ccccc1Nc1cc2ccccc2c(=O)[nH]1	-9.7	-10.7%	-11.7%	11.2µM*	u	u	75.2*	37.9*
CC(=O)c1ccc(S(=O)(=O)N2Cc3ccccc3CC2C(=O)O)cc1 (stereo unspecified)	0.1	50.1µM*	12.6µM*	5.01µM*	u	u	26.7*	15.1*
CC(=O)Nc1ccc(NC(=O)CSc2nnc(NC(=O)c3ccc(Br)o3)s2)cc1	-27.7	-28.8%	50.1µM*	14.1µM*	u	56.2µM*	x	u	Pol kappa inh-2=u
O=C(COC(=O)c1ccc([N+](=O)[O-])s1)Nc1ccc(F)cc1	-4.1	-25.2%	x	u	u	27.4%	x	x
Cn1ccsc1=NC(=O)c1ccc([N+](=O)[O-])o1	-59.9*	u	7.5%	39.8µM*	25.1µM*	u	33.6*	42.6*
C=CCNC(=O)c1ccc(Cn2c(=S)[nH]c3cc4c(cc3c2=O)OCO4)cc1	x	79.4µM*	-14.1%	u	20µM*	u	67*	x	Pol kappa inh-2=47.4*
Oc1cc2c(cc1O)C1c3ccc(O)c(O)c3OCC1(O)C2 (stereo unspecified)	-74.0*	0.178µM*	12.6µM*	7.08µM*	7.94µM*	28.2µM*	23.8*	26.9*	PGK validate=5.8µM*
Cc1cccc(CNC(=O)c2cc(S(=O)(=O)N3CCOCC3)cn2C)c1	1.9	2.5%	1.3%	9.5%	25.1%	-3.1%	x	x
CC(C1SC(=S)NC1=O)C1SC(=S)NC1=O (stereo unspecified)	-77.5*	x	x	5.01µM*	x	u	42.3*	9.53*	Pol kappa inh-2=16.8*
CCNC(=O)C1(C)CCCN(Cc2ccccc2-c2ccccc2)C1 (stereo unspecified)	-4.6	x	x	x	x	7.7%[57.1 µM]	x	x
COc1ccccc1NC(=O)c1cnc(SCC(=O)NCC2CCCO2)n(C)c1=O (stereo unspecified)	-2.7	-15.5%	x	39.8µM*	22.4µM*	u	u	84.9*
O=C(COC(=O)c1ccccc1Br)NCCC1=CCCCC1	-12.2	-7.9%	-2.2%	-14.1%	-14.3%	-30.4%	x	x
NC(=O)c1ccccc1OCC(=O)N1CCCC1c1ccc2c(c1)OCCCO2 (stereo unspecified)	-2.4	-1.6%	x	-21.5%	13.5%	9.4%	x	x
Cc1ccccc1-c1nc2c(=O)n(C)c(=O)nc-2n(C)n1	x	-21.7%	x	x	-88.4%	x	1.68*	4.78*
Cc1nc(S/C(=C/c2ccc(OCc3ccc(C(=O)O)cc3)cc2)C(=O)O)n[nH]1	u	39.8µM*	-26.1%	20µM*	3.98µM*	u	11.9*	26.9*
SMILES	PI5P4K alpha inh	Pol kappa inh-1	POLB inh	Pol eta inh-1	POLI inh	WRN inhibitor	Pol iota confirm	Pol eta inh-2	others
COc1ccc(Cn2c(CCC(=O)Nc3cc(OC)c(OC)c(OC)c3)nc3cccnc32)cc1	x	-6.3%	5.0%	-22.2%	22.3%	x	x	x
COc1ccc(NC(=O)CN2C(=O)CSC(C)C2=O)cc1 (stereo unspecified)	-12.0	0.2%	0.7%	-26.2%	142.2%	3.3%	x	x
Cc1cc(C)cc(NC(=O)Nc2cccs2)c1	x	10.3%	11.1%	x	37.2%	x	x	x
CCN(CC)c1nc(NC2CCN(C)CC2)c2cc(OC)c(OC)cc2n1	x	0.8%	x	x	1.4%	x	x	x
COC(=O)C1(Cc2ccc(O)cc2)OC(=O)C(O)=C1c1ccc(O)cc1 (stereo unspecified)	u	u	20µM*	11.2µM*	12.6µM*	u	42.3*	26.9*
Cc1nnc(SCC(=O)Nc2nc(-c3ccccc3)cs2)n1N	x	-7.7%	29.5%	-12.6%	-6.9%[58.9 µM]	3.3%	x	x
CC(=O)Nc1ccc(NC(=O)c2nc(SCc3ccccc3F)ncc2Cl)cc1	x	-24.2%	x	x	-18.5%	x	x	x
N#C/C(=C\c1ccc(O)c(O)c1)C(=O)c1ccc(O)c(O)c1	-59.8*	0.336µM*	0.0631µM*	0.126µM*!	1.12µM*	0.168µM*	0.752*	0.675*	PGK validate=0.326µM*;Pol kappa inh-2=0.377*
Cc1ccc(CCNC(=O)CCS(=O)(=O)c2cc3c(cc2Cl)NC(=O)CO3)cc1	x	5.6%	-2.3%	-7.9%	-14.8%	x	x	x
